Values joined by “and” are separate entries in the source; they are usually repeats but may differ in a detail not shown here. Equal entries are not always repeated. Records with an inconclusive call do not appear. Some structures have more than one record in an assay (separate samples or runs), and their calls can disagree. Active and inactive are the calls of the source. Unless noted, calls come from the whole dose curve; as a rule, active = well fitted curve in the direction sought with a large enough effect; inconclusive = small, poorly fitted or top-dose-only effect, or another doubt; inactive = no such curve, though single readings can be large; an effect the other way counts as inactive or inconclusive.
Legend:
[1] = tested on: JEG-3; assay: Primary qHTS to identify gynecologic anti-cancer compounds using libraries of approved drugs and bioactive compounds (AID 1345084); conditions: Gynecologic cancer cell panel viability, ATPlite luminescence, 48 h; series mostly up to 57.5 µM; note: nearly all actives have a fitted effect of over 55% in size; note: potency is the fitted concentration of half-maximal effect
Procedure, shortened: (§1)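 In this quantitative HTS, cell killing is estimated from loss of ATP-dependent luciferase light. Cells see five compound concentrations over a 48 h exposure.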

[2] = tested on: OV90; assay: as above; conditions: Gynecologic cancer cell panel viability, ATPlite luminescence, 48 h; series mostly up to 57.5 µM
Procedure, shortened: as §1

[3] = tested on: PA-1; assay: as above; conditions: Gynecologic cancer cell panel viability, ATPlite luminescence, 48 h; series mostly up to 57.5 µM
Procedure, shortened: as §1

[4] = tested on: SKOV3; assay: as above; conditions: Gynecologic cancer cell panel viability, ATPlite luminescence, 48 h; series mostly up to 57.5 µM
Procedure, shortened: as §1

[5] = tested on: Tov-21-G; assay: as above; conditions: Gynecologic cancer cell panel viability, ATPlite luminescence, 48 h; series mostly up to 57.5 µM
Procedure, shortened: as §1

[6] = tested on: Tov112D; assay: as above; conditions: Gynecologic cancer cell panel viability, ATPlite luminescence, 48 h; series mostly up to 57.5 µM
Procedure, shortened: as §1

[7] = Drug repurposing screens with cells derived from glioblastoma tumor samples (AID 1345199); conditions: GBM patient neurospheres viability, ATP luminescence, 48 h; note: nearly all actives have a fitted effect of over 40% in size; note: potency is the fitted concentration of half-maximal effect; for activity, negative = cell killing: % is set by controls: 0 for no effect and ±100 for the full control effect
Procedure, shortened: (§2)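 Primary testing used CD133+ neurospheres from four GBM patients, seven concentrations, 48 h exposure and ATP-based viability; confirmation added three slower-growing patient lines.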

[8] = tested on: astro; assay: as above; conditions: viability, ATP luminescence, 48 h; series mostly up to 45.9 µM
Procedure, shortened: as §2

[9] = qHTS assay to identify inhibitors of the type 1 interferon - major histocompatibility complex class I in skeletal muscle: Counter screen cell viability and HiBit confirmation (AID 1347412); conditions: iHSKM muscle cells + IFN-b, HiBiT or CellTiter-Glo, 24 h; for Potency: HiBiT; note: potency is the fitted concentration of half-maximal effect; for activity change, negative = inhibition: % is set by controls: 0 for no effect and ±100 for the full control effect; for all read-outs here: nearly all actives have a fitted effect of over 60% in size
Procedure, shortened: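 Luminescence read-out: Nano-Glo HiBiT lytic signal from C-terminally HiBiT-tagged HLA-B in CRISPR-edited human myoblasts, plus CellTiter Glo ATP as viability counter screen. IFN-beta 4.0 ng/ml; 24 hrs treatment at 37 C, 5% CO2.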

[10] = target: Nuclear receptor subfamily 1 group I member 2 (Rattus norvegicus) (UniProt Q9R1A7); assay: qHTS assay for small molecule activators of the rat pregnane X receptor (rPXR) signaling pathway (AID 651751; call rule not given here; note: 0% is about no effect); conditions: rPXR reporter cells, luciferase (One-Glo), 24 h
[11] = at 46.1 µM (top of the series), tumour line C
[12] = at 20 µM (top of the series), tumour line C
[13] = at 21.2 µM (top of the series), tumour line B
[14] = at 21.2 µM (top of the series), tumour line D
[15] = at 21.3 µM (top of the series), tumour line A
[16] = at 45.9 µM (top of the series), tumour line B
[17] = at 45.9 µM (top of the series), tumour line D
[18] = at 46 µM (top of the series), tumour line A

Chain of Nuclear receptor subfamily 1 group I member 2 (Rattus norvegicus) (Q9R1A7 whole entry, looked up): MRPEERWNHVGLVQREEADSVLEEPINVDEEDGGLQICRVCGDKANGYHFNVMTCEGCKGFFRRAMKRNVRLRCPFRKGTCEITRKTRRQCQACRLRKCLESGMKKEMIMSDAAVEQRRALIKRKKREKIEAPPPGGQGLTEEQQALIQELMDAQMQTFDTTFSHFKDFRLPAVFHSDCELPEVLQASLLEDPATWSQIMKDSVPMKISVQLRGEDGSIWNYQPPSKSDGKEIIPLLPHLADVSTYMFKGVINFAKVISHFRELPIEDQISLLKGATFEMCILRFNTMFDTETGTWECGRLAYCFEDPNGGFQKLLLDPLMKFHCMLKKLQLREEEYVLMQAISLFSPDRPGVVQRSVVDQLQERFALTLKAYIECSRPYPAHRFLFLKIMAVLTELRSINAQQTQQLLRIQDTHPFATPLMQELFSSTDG

CCCOc1ccc(C(=O)OCCN(CC)CC)cc1N
inactive: Potency [1] | Potency [2] | Potency [3] | Potency [4] | Potency [5] | Potency [6] | activity, negative = cell killing [7, 11] -16.2% | Potency [8]
active: Potency ([7]; tumour line A) 14.1 µM

CC(=O)Oc1ccccc1C(=O)Nc1ncc([N+](=O)[O-])s1
inactive: Potency [1] | Potency [2] | Potency [5] | Potency [6] | activity change, negative = inhibition ([9]; Viability, at 45.9 µM (top of the series)) -5.7%
active: Potency [9] 14 µM

COc1cc(NS(=O)(=O)c2ccc(N)cc2)nc(OC)n1
inactive: Potency [1] | Potency [3] | Potency [4] | Potency [5] | Potency [6] | activity, negative = cell killing [7, 12] -7.42% | activity, negative = cell killing [7, 13] -12.9% | activity, negative = cell killing [7, 14] -12.1% | activity, negative = cell killing [7, 15] -9.97%

Nc1nc(F)nc2c1ncn2[C@@H]1O[C@H](CO)[C@@H](O)[C@@H]1O
inactive: Potency [1] | Potency [2] | Potency [3] | Potency [4] | activity, negative = cell killing [7, 16] -27.2% | activity, negative = cell killing [7, 11] -19% and -29.8%
active: Potency [6] 17.8 µM | Potency ([7]; tumour line A) 10 µM | Potency ([7]; tumour line D) 20 µM

CN(CCOc1ccc(CC2SC(=O)NC2=O)cc1)c1ccccn1 (stereo unspecified)
inactive: Potency [1] | Potency [3] | Potency [4] | Potency [5] | Potency [6] | activity, negative = cell killing [7, 16] -18.3% | activity, negative = cell killing [7, 17] -26.6% | activity, negative = cell killing [7, 18] -36.2% | activity, negative = cell killing [7, 11] 15.3%

CNS(=O)(=O)Cc1ccc2[nH]cc(CCN(C)C)c2c1
inactive: Potency [1] | Potency [2] | Potency [3] | Potency [5] | Potency [6] | activity, negative = cell killing [7, 16] 2.54% | activity, negative = cell killing [7, 17] -2.5% | activity, negative = cell killing [7, 18] -14% | activity, negative = cell killing [7, 11] 0.932%

COc1c(N2CCNC(C)C2)c(F)cc2c(=O)c(C(=O)O)cn(C3CC3)c12 (stereo unspecified)
inactive: Potency [1] | Potency [2] | Potency [3] | Potency [5] | Potency [6] | activity, negative = cell killing [7, 16] -10.7% | activity, negative = cell killing [7, 17] -20.8% | activity, negative = cell killing [7, 11] 14.5% | Potency [8]

O=C(O)CSCC(=O)NC1CCSC1=O (stereo unspecified)
inactive: Potency [1] | Potency [2] | Potency [3] | Potency [4] | Potency [5] | Potency [6] | activity, negative = cell killing [7, 16] -7.24% | activity, negative = cell killing [7, 11] 18.1% | Potency [8]

COc1ccc(-c2ccc3cc(C(=O)O)ccc3c2)cc1C12CC3CC(CC(C3)C1)C2
inactive: Potency [1] | Potency [2] | Potency [3] | Potency [4] | Potency [5] | Potency [6] | Potency [8]

CCC(=O)O[C@]1(C(=O)CCl)[C@@H](C)C[C@H]2[C@@H]3CCC4=CC(=O)C=C[C@]4(C)[C@@]3(F)[C@@H](O)C[C@@]21C
inactive: Potency [1] | Potency [2] | Potency [3] | Potency [5] | Potency [6] | activity, negative = cell killing [7, 16] -2.08% | activity, negative = cell killing [7, 17] 0.817% | activity, negative = cell killing [7, 11] 10.1%

Cc1oc(=O)oc1CN1CCN(c2cc3c(cc2F)c(=O)c(C(=O)O)c2n3C(C)S2)CC1 (stereo unspecified)
inactive: Potency [1] | Potency [2] | Potency [3] | Potency [5] | Potency [6] | activity, negative = cell killing [7, 16] -20.2% | activity, negative = cell killing [7, 17] 7.6% | activity, negative = cell killing [7, 18] -22.8% | activity, negative = cell killing [7, 11] -0.513% | Potency [8]

CC(C)(C)NC(=O)[C@H]1CC[C@H]2[C@@H]3CC[C@H]4NC(=O)C=C[C@]4(C)[C@H]3CC[C@]12C
inactive: Potency [1] | Potency [3] | Potency [5] | Potency [6] | activity, negative = cell killing [7, 12] -3.62% | activity, negative = cell killing [7, 13] -10.8% | activity, negative = cell killing [7, 14] -2.64% | activity, negative = cell killing [7, 15] -15%
active: Potency [4] 12.6 µM

CC(C)C[C@H](NC(=O)[C@H](CCc1ccccc1)NC(=O)CN1CCOCC1)C(=O)N[C@@H](Cc1ccccc1)C(=O)N[C@@H](CC(C)C)C(=O)[C@@]1(C)CO1
active: Potency [2] 0.251 µM | Potency [3] 0.0891 µM | Potency [4] 0.251 µM | Potency [5] 0.251 µM | Potency [6] 0.708 µM | Potency [8] 0.708 µM | Potency [9] 0.0883 µM
inactive: Potency [1]

CCCc1nc(C)c2c(=O)[nH]c(-c3cc(S(=O)(=O)N4CCN(CC)CC4)ccc3OCC)nn12
inactive: Potency [1] | Potency [2] | Potency [4] | Potency [5] | Potency [6] | activity, negative = cell killing [7, 16] -13% | activity, negative = cell killing [7, 17] -20.9% | activity, negative = cell killing [7, 11] -8.37% | Potency [8]
active: Potency ([7]; tumour line A) 17.8 µM

CS(=O)(=O)c1ccc([C@@H](O)[C@@H](CO)NC(=O)C(Cl)Cl)cc1
inactive: Potency [1] | Potency [2] | Potency [3] | Potency [4] | Potency [6] | activity, negative = cell killing [7, 12] -12.8% | activity, negative = cell killing [7, 13] -9.12% | activity, negative = cell killing [7, 14] -24.7% | activity, negative = cell killing [7, 15] -19.8% | Potency [8]

O=c1cc(O)c(Cl)c[nH]1
inactive: Potency [1] | Potency [2] | Potency [4] | Potency [5] | Potency [6] | activity, negative = cell killing [7, 16] -16% | activity, negative = cell killing [7, 17] 7.88% | activity, negative = cell killing [7, 18] -15.8% | activity, negative = cell killing [7, 11] -29.9% | Potency [8]

CC(=O)CC(c1ccccc1)c1c(O)c2ccccc2oc1=O (stereo unspecified)
inactive: Potency [1] | Potency [2] | Potency [5] | Potency [6] | activity, negative = cell killing [7, 16] -11.1% and -14.3% | activity, negative = cell killing [7, 17] 1.21% and -22.4% | activity, negative = cell killing [7, 18] -22% | activity, negative = cell killing [7, 11] -1.82% and -1.98% | max response [10] 2.18%

CCc1c2c(nc3ccc(OC(=O)N4CCC(N5CCCCC5)CC4)cc13)-c1cc3c(c(=O)n1C2)COC(=O)[C@]3(O)CC
inactive: Potency [1] | Potency [2] | Potency [5] | activity, negative = cell killing [7, 11] -5.46%
active: Potency [3] 12.6 µM | Potency [6] 10 µM | Potency ([7]; tumour line A) 1 µM

CO[C@@]12[C@H](COC(N)=O)C3=C(C(=O)C(C)=C(N)C3=O)N1C[C@@H]1N[C@@H]12
active: Potency [2] 17.8 µM | Potency [5] 14.1 µM | Potency [6] 0.794 µM
inactive: activity, negative = cell killing [7, 16] -14.3% | activity, negative = cell killing [7, 17] -12.4% | activity, negative = cell killing [7, 18] -9.83% | activity, negative = cell killing [7, 11] -16.3% | Potency [8]

Nc1nc(N)c2nc(CNc3ccc(C(=O)NC(CCC(=O)O)C(=O)O)cc3)cnc2n1 (stereo unspecified)
inactive: max response [10] -7.99%

— PubChem BioAssay (NCATS)
